± gives the standard deviation of the averaged measurements.
These compounds were tested on MDA-MB-231 (assay: kynurenine production, fold change vs DMSO IFNg/TNF control; higher = more kynurenine produced (less inhibition)). Conditions: pre-treatment time: 18 h then 24 h IFNg/TNF.
How it was run: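 After trichloroacetic acid and p-dimethylaminobenzaldehyde treatment, supernatants were read at 492 nm, with 0–100 μM standards. These came from MDA-MB-231 cells (7 × 10^4/well, 96-well plates) pre-treated 18 h with natural products in 0.1% DMSO and then exposed 24 h to IFNγ (1 U/ml) and TNF (6.25 ng/ml) at 37°C. Values for kynurenine production are fold changes over same-plate cytokine-stimulated vehicle wells, averaged over duplicate plates in the first screening round.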

Structure (SMILES)	kynurenine production
CC(C)C1=CC(=O)C(C)(C2C(O)CC3(C)C4CC=C5C(CCC(OC6OC(CO)C(O)C(O)C6OC6OC(C)C(O)C(O)C6O)C5(C)C)C4(C)C(=O)CC23C)O1 (stereo not given) [Picfeltarraenin IB] (compound dose: 10 uM)	0.771 ± 0.23
COc1ccc2cc3[n+](cc2c1OC)CCc1cc2c(cc1-3)OCO2 [Berberine] (compound dose: 10 uM)	0.807 ± 0.11
CC(=O)O[C@@H]1C[C@H](O)[C@@]23CO[C@@H](O)[C@]1(C)[C@@H]2C[C@@H](O)[C@]1(C)[C@@H]3C(=O)[C@H](OC(C)=O)[C@@]2(C)[C@H](c3ccoc3)C[C@H]3O[C@]321 [Toosendanin] (compound dose: 10 uM)	0.206 ± 0.03
O=C1C[C@@H](O[C@@H]2O[C@H](CO)[C@@H](O)[C@H](O)[C@H]2O)CO1 [Kinsenoside] (compound dose: 10 uM)	1.01 ± 0.34
COc1ccc2c(c1O)C(Cc1ccc(O)cc1)[N+](C)(C)CC2 (stereo not given) [Oblongine] (compound dose: 10 uM)	1.03 ± 0.071
C[C@H](CC(=O)C[C@@H](C)[C@H]1C[C@H](O)[C@@]2(C)C3=C(C(=O)C[C@]12C)[C@@]1(C)CCC(=O)C(C)(C)[C@@H]1C[C@@H]3O)C(=O)O [Ganoderic acid A] (compound dose: 10 uM)	0.857 ± 0.073
COC(=O)[C@@]1(C)CC[C@]2(C(=O)O)CC[C@]3(C)C(=CC[C@@H]4[C@@]5(C)C[C@H](O)[C@H](O)[C@@](C)(CO)[C@@H]5CC[C@]43C)[C@@H]2C1 [Phytolaccagenin] (compound dose: 10 uM)	0.875 ± 0.095
CC12CCC(C1)C(C)(C)C2=O (single isomer, unassigned; (-)) [(-)-Fenchone] (compound dose: 10 uM)	0.955 ± 0.13
CC(C)=CCC[C@](C)(O[C@@H]1O[C@H](CO)[C@@H](O)[C@H](O)[C@H]1O)[C@H]1CC[C@]2(C)[C@@H]1[C@H](O)C[C@@H]1[C@@]3(C)CC[C@H](O)C(C)(C)[C@@H]3[C@@H](O[C@@H]3O[C@H](CO)[C@@H](O)[C@H](O)[C@H]3O[C@@H]3OC[C@@H](O)[C@H](O)[C@H]3O)C[C@]12C [Notoginsenoside R1] (compound dose: 10 uM)	1 ± 0.038
O=C(O)c1cncc(C(=O)O)c1 [3-5-pyridinedicarboxylic acid] (compound dose: 10 uM)	0.983 ± 0.025
COc1cc2c(cc1O)C(Cc1ccc(O)cc1)[N+](C)(C)CC2 (stereo not given) [Magnocurarine] (compound dose: 10 uM)	0.937 ± 0.083
COC(=O)C1=CO[C@@H](O[C@@H]2O[C@H](CO)[C@@H](O)[C@H](O)[C@H]2O)[C@@H]2[C@@H](C)CC(=O)[C@]12O [Hastatoside] (compound dose: 10 uM)	0.797 ± 0.12
CC(=O)O[C@@H]1C[C@@]23C[C@@]24CC[C@H](O[C@@H]2OC[C@H](O)[C@H](O)[C@H]2O)C(C)(C)[C@@H]4CC[C@H]3[C@]2(C)[C@@H](O)[C@]34O[C@H](C[C@@H](C)[C@@H]3[C@@]12C)[C@@H](C(C)(C)O)O4 [Cimiracemoside D] (compound dose: 10 uM)	1.16 ± 0.22
CC1=CCC(O)(C(C)C)CC1 (stereo not given) [Terpineol] (compound dose: 10 uM)	0.885 ± 0.087
CC(C)=CC/C=C(\C)[C@H]1CC[C@]2(C)[C@@H]1[C@H](O)C[C@@H]1[C@@]3(C)CC[C@H](O[C@@H]4O[C@H](CO)[C@@H](O)[C@H](O)[C@H]4O[C@@H]4O[C@H](CO)[C@@H](O)[C@H](O)[C@H]4O)C(C)(C)[C@@H]3CC[C@]12C [Ginsenoside Rg5] (compound dose: 10 uM)	0.876 ± 0.12
C[C@@H]1O[C@@H](O[C@H]2[C@H](O[C@H]3CC[C@@]4(C)[C@@H](CC[C@]5(C)[C@@H]4CC=C4[C@@H]6CC(C)(C)CC[C@]6(C(=O)O[C@@H]6O[C@H](CO[C@@H]7O[C@H](CO)[C@@H](O)[C@H](O)[C@H]7O)[C@@H](O)[C@H](O)[C@H]6O)CC[C@]45C)[C@]3(C)CO)OC[C@H](O)[C@@H]2O)[C@H](O)[C@H](O[C@@H]2O[C@H](CO)[C@@H](O[C@@H]3O[C@H](CO)[C@@H](O)[C@H](O)[C@H]3O)[C@H](O)[C@H]2O)[C@H]1O [Macranthoidin B] (compound dose: 10 uM)	0.787 ± 0.18
C[C@@H]1C(=O)O[C@H]2C[C@@]34O[C@@H]5OC(=O)[C@H](O)[C@@]56[C@H](C(C)(C)C)[C@H](O)C(OC3=O)[C@]64[C@]21O (stereo not given in full) [Ginkgolide J] (compound dose: 10 uM)	0.875 ± 0.023
C/C=C(/C)C(=O)O[C@H]1[C@H](O)[C@]2(COC(C)=O)[C@H](O)C[C@]3(C)C(=CC[C@@H]4[C@@]5(C)CC[C@H](O[C@@H]6O[C@H](C(=O)O)[C@@H](O[C@@H]7O[C@H](CO)[C@@H](O)[C@H](O)[C@H]7O)[C@H](O)[C@H]6O[C@@H]6O[C@H](CO)[C@@H](O)[C@H](O)[C@H]6O)[C@](C)(CO)[C@@H]5CC[C@]43C)[C@@H]2CC1(C)C [Isoescin IB] (compound dose: 10 uM)	0.802 ± 0.12

Structure (SMILES)	kynurenine production
C[C@@H]1O[C@@H](OC[C@H]2O[C@@H](Oc3c(-c4ccc(O)cc4)oc4cc(O)cc(O)c4c3=O)[C@H](O)[C@@H](O)[C@@H]2O)[C@H](O)[C@H](O)[C@H]1O [Kaempferol 3-rutinoside] (compound dose: 10 uM)	0.955 ± 0.049
CC(C)C1=C[C@H]2[C@@H](CC[C@]2(C)O)[C@](C)(O)CC1 [Alismoxide] (compound dose: 10 uM)	0.714 ± 0.17
CC(=O)O[C@@H]1C[C@@]23C[C@@]24CC[C@H](O[C@@H]2OC[C@@H](O)[C@H](O)[C@H]2O)C(C)(C)[C@@H]4CC[C@H]3[C@]2(C)C[C@@H]3O[C@]4(C[C@@H](C)[C@@H]3[C@@]12C)OC[C@@]1(C)O[C@@H]41 [26-Deoxyactein] (compound dose: 10 uM)	0.911 ± 0.22
C[C@H](CC[C@@H](O[C@@H]1O[C@H](CO)[C@@H](O)[C@H](O)[C@H]1O)C(C)(C)O)[C@H]1CC[C@@]2(C)[C@@H]3CC=C4[C@@H](CC[C@H](O[C@@H]5O[C@H](CO)[C@@H](O)[C@H](O)[C@H]5O)C4(C)C)[C@]3(C)[C@H](O)C[C@]12C [Mogroside IIe] (compound dose: 10 uM)	0.934 ± 0.29
CC(C)=CCC[C@@](C)(O)[C@H]1CC[C@]2(C)[C@@H]1[C@H](O)C[C@@H]1[C@@]3(C)C[C@@H](O)[C@H](O[C@@H]4O[C@H](CO)[C@@H](O)[C@H](O)[C@H]4O[C@@H]4O[C@H](CO)[C@@H](O)[C@H](O)[C@H]4O)C(C)(C)[C@@H]3CC[C@]12C [Gypenoside LI] (compound dose: 10 uM)	0.724 ± 0.1
CCOC(=O)/C=C/c1ccccc1 [Ethyl cinnamate] (compound dose: 10 uM)	1.14 ± 0.11
O=c1c(O)c(-c2ccc(O)c(O)c2)oc2cc(O)cc(O)c12 [Quercetin] (compound dose: 10 uM)	0.738 ± 0.2
CC(CC(=O)C[C@@H](C)[C@H]1CC(=O)[C@@]2(C)C3=C(C(=O)[C@@H](O)[C@]12C)[C@@]1(C)CC[C@H](O)C(C)(C)[C@@H]1C[C@@H]3O)C(=O)O (stereo not given in full) [Ganoderic acid G] (compound dose: 10 uM)	0.973 ± 0.16
O=c1ccn2c(n1)O[C@H]1[C@H](O)[C@@H](CO)O[C@H]12 [2,2'-Anhydrouridine] (compound dose: 10 uM)	0.923 ± 0.092
CC(C)(O[C@@H]1O[C@H](CO)[C@@H](O)[C@H](O)[C@H]1O)[C@@H]1CC[C@](O)(CO)[C@H]2CC(=O)[C@@](C)(O)[C@@H]2C1 [Atractyloside A] (compound dose: 10 uM)	0.854 ± 0.057
CC1(C)CC[C@]2(C(=O)O)CC[C@]3(C)C(=CC[C@@H]4[C@@]5(C)CC[C@H](O[C@@H]6O[C@H](C(=O)O)[C@@H](O)[C@H](O)[C@H]6O)C(C)(C)[C@@H]5CC[C@]43C)[C@@H]2C1 [Calenduloside E] (compound dose: 10 uM)	0.962 ± 0.087
CC(C)=CCC/C(C)=C/CO [Geraniol] (compound dose: 10 uM)	0.829 ± 0.2
O=C(O)/C=C/c1ccccc1O [O-coumaric acid] (compound dose: 10 uM)	0.9916 ± 0.006
CC(C)=CCC[C@](C)(O[C@@H]1O[C@H](CO[C@@H]2OC[C@@H](O)[C@H](O)[C@H]2O)[C@@H](O)[C@H](O)[C@H]1O)[C@H]1CC[C@]2(C)[C@@H]1[C@H](O)C[C@@H]1[C@@]3(C)CC[C@H](O[C@@H]4O[C@H](CO)[C@@H](O)[C@H](O)[C@H]4O[C@@H]4O[C@H](CO)[C@@H](O)[C@H](O)[C@H]4O)C(C)(C)[C@@H]3CC[C@]12C [Ginsenoside Rb3] (compound dose: 10 uM)	0.73 ± 0.19
CC1(C)CC[C@]2(C)CC[C@]3(C)C(=CC[C@@H]4[C@@]5(C)CC[C@@H](O)[C@](C)(C(=O)O)[C@@H]5CC[C@]43C)[C@@H]2C1 [alpha-Boswellic acid] (compound dose: 10 uM)	0.911 ± 0.028
C=C(C(=O)O)[C@@H]1CC[C@@H](C)[C@@H]2CCC(C)=C[C@@H]21 [Artemisinic acid] (compound dose: 10 uM)	0.889 ± 0.031
C=C1CC[C@@H]2[C@](C)(COC(=O)CCC(=O)O)[C@H](OC(=O)CCC(=O)O)CC[C@@]2(C)[C@@H]1/C=C/C1=CCOC1=O [Kalii Dehydrographolidi Succinas] (compound dose: 2 uM)	1.2675 ± 0.00049

From the supplement of paper PMC13094657
